Only a sample is shown.
aSyn 5UTR act: Activators via SNCA 5'UTR binding, MLPCN; activity score, % (tested at 7.5 µM), hits read low; alpha-synuclein 5'UTR reporter, activators screen; hit rate 7.1% among 300,000; AID 1814, 2009; in the data active means activity score below about -60%
Active calls of the source: *.

SMILES | aSyn 5UTR act
CC(=O)Nc1ccc(-c2csc(NCc3ccco3)n2)cc1 | -138*
CCc1nc(SCC#N)c(C#N)cc1C | 69
COc1cc(OC)cc(-c2nc(-c3ccc(Br)cc3)no2)c1 | -164*
N#Cc1c(NC(=S)NC(=O)c2ccccc2)sc2c1CCCC2 | -96*
Cc1ccc(C)c(Cn2c(O)c(N=NC(=S)Nc3ccccc3F)c3ccccc32)c1 | 72
CCOC(=O)c1c(C)[nH]c2cc(Br)c(O)cc12 | -92*
CC1CC(C)CN(CCCNC(=O)c2ccc3nc(N4CCOCC4)sc3c2)C1 (configuration not stated) | -113*
Cc1ccsc1C(=O)OCC(=O)NCCC1=CCCCC1 | -81*
Cc1cc(C)nc(Nc2nc3ccccc3[nH]2)n1 | -109*
Cc1cccc(C(=O)Nc2ccc(N3CCN(S(C)(=O)=O)CC3)cc2)c1 | -84*
Brc1ccc(-c2nc(-c3ccccn3)no2)o1 | 80
Cc1ccc(NC(=O)N2CCc3ccccc3C2)cc1C | -152*
Cc1cccc(CSc2cccc3cccnc23)c1 | -103*
Cc1ccc(C(=O)Nc2ccc([N+](=O)[O-])cn2)o1 | -93*
CCN=C1NN=C(c2c[nH]c3ccccc23)CS1 | -68*
Clc1ccc(/C=C/c2nc3ccccc3[nH]2)cc1 | 61
COc1ccc(Nc2oc(COc3ccc(Cl)cc3)nc2C#N)cc1 | 91
c1ccc(-c2cnnc(N3CCCCC3)n2)cc1 | -140*
CC(C)(C)c1nnc(NC(=O)c2ccc(Cl)nc2)s1 | -126*
Cc1cc(C)nc(SCC2COc3ccccc3O2)n1 (configuration not stated) | -71*
Cc1ccc(NNC(=S)Nc2ccc(C(C)C)cc2)c(C)c1 | -145*
CC(C)(C)NC(=O)CN(C(=O)CNS(=O)(=O)c1ccccc1)c1ccc2c(c1)OCCO2 | -86*
Cc1ccc(-c2nc(C(Cl)Cl)c3ccccc3n2)cc1 | 93
CC1CCc2c(sc(NC(=O)C3CCCO3)c2C#N)C1 (configuration not stated) | -114*
COc1cc(-c2ccc(=O)[nH]n2)ccc1OC(F)F | 87
SMILES | aSyn 5UTR act
CSc1nc2nccc(/C=C\c3ccccc3)n2n1 | -89*
COc1cc(C)nc(N2CCCC(C(=O)NC3CCC(C)CC3)C2)n1 (configuration not stated) | -146*
O=C(c1ccc(COc2ccccc2[N+](=O)[O-])o1)N1CCCCCC1 | -80*
CSc1ccccc1C(=O)Nc1ccc2c(c1)CCC2 | -135*
CCc1ccc(C2CC(c3ccco3)=NN2S(C)(=O)=O)cc1 (configuration not stated) | -89*
Cc1oc(C(C)(C)C)cc1C(=O)Nc1ccc2c(c1)OCO2 | -87*
COc1ccc(C(=O)N/N=C(\C)c2cccc(NC(=O)c3ccc(F)cc3)c2)c(OC)c1 | -66*
Cc1ccc(NC(=O)c2cccc(Cl)c2)nc1 | -75*
S=C(NCCC1=CCCCC1)Nc1ccc(Cl)cc1 | -110*
CCCS/C(N)=N/N=C/c1ccccc1O | -198*
CC(=O)Nc1ccc(NC2=C/C(=N/S(=O)(=O)c3cccs3)c3ccccc3C2=O)cc1 | 83
COc1ccc(OC)c(CNc2ccc3c(c2)CCC3)c1 | -118*
O=C(Nc1ccccn1)c1ccc(-c2ccccc2)cc1 | 63
O=C(N/N=C/c1ccccn1)c1ccc(N/N=C/c2ccccn2)cc1 | -132*
Cc1c(C(=O)N/N=C/c2ccc(Cl)cc2)[nH]c2ccc(Cl)cc12 | -122*
COc1cn(-c2ccccc2)nc1C(=O)Nc1ccccc1 | -66*
Cc1cccc(Cc2nnc(CCC(=O)N(CC3CC3)CC3CCCO3)o2)c1 (configuration not stated) | -112*
O=[N+]([O-])c1cccc(CSc2nc3ccccc3[nH]2)c1 | -70*
CCCCN1CCc2c([nH]c3c(C)cccc23)C1=O | -150*
O=C(Nc1ccccc1[N+](=O)[O-])c1ccc(S(=O)(=O)N2CCCC2)cc1 | -131*
N#CC1=C(N)Oc2c(ccc3ccccc23)C1c1cccs1 (configuration not stated) | 110
c1ccc(C2=Nc3ccccc3NC(c3ccccc3)C2)cc1 (configuration not stated) | -178*
Cc1ccc(C(=O)OCC(=O)c2cc(C)n(CC3CCCO3)c2C)cc1 (configuration not stated) | -161*
COc1ccc(NC(=O)CCC(=O)N/N=C/c2ccc([N+](=O)[O-])s2)cc1 | -79*
O=C(Nc1ccc([N+](=O)[O-])cc1)Nc1ccon1 | 74
SMILES | aSyn 5UTR act
Cc1ccc(CSc2nc3ccccc3cc2C=O)cc1 | 93
c1csc(-c2noc(CN3CCc4sccc4C3)n2)c1 | -69*
COc1cccc2cc(C(=O)NCc3ccccc3Cl)c(=O)oc12 | -101*
O=C(Nc1ccc2oc(=O)ccc2c1)c1ccc2ccccc2c1 | -67*
O=C(O)CC(C(=O)O)n1nc(-c2ccccc2)cc1-c1ccccc1 (configuration not stated) | -77*
O=C(Nc1ccccc1C(=O)Nc1nnc(C(F)(F)F)s1)c1ccccc1 | 59
O=C(Nc1cccc(S(=O)(=O)N2CCCCC2)c1)c1ccc([N+](=O)[O-])o1 | -268*
COC(=O)c1ccc(NC(=O)NC2CCCCC2)cc1 | -117*
COc1ccc(-c2nn(-c3ccccc3)cc2C#N)cc1 | -126*
CCCCn1cnc2c(cnn2-c2ccc(Cl)cc2)c1=O | -109*
COc1cc(OC)cc(C(=O)Nc2cccc(-c3ccc(N4CCOCC4)nn3)c2)c1 | -85*
C/C(=N\NC(=O)c1ccc(O)cc1)c1cccc(NC(=O)c2ccc(Cl)cc2)c1 | -161*
Cc1nc(SC(C)C(=O)NCC2CCCO2)c2cc(-c3ccccc3)sc2n1 (configuration not stated) | -107*
O=C(N=C1SCC(=O)N1c1ccccc1Cl)c1ccccc1 | -210*
CCCCc1ccc(-c2nc(NC(=O)C3C4CCC(O4)C3C(=O)O)sc2C)cc1 (configuration not stated) | -128*
CCN(CC)CCNC(=O)c1cc2c(=O)n(C)c3ccccc3c2s1 | -70*
O=C(CSc1ccc(-c2cccs2)nn1)c1cccs1 | -68*
O=C(NCCc1ccc(Cl)cc1)c1cccs1 | -156*
CC1CCCC(C)N1/N=C/C=C/c1ccccc1[N+](=O)[O-] (configuration not stated) | -133*
Cc1cc2nc(-c3ccc(SCc4ccccc4C#N)nc3)[nH]c2cc1C | -78*
CC(=O)c1cccc(NC(=O)Nc2ccccc2)c1 | -96*
CC(C)CCn1cnc2c(cnn2-c2ccc(F)cc2)c1=O | -83*
Cc1cc(NCCCN2CCOCC2)n2ncc(-c3ccccc3)c2n1 | -95*
Clc1ccc2nc(-c3ccc(Cl)nc3)[nH]c2c1 | -293*
CN(C(=O)/C=C/c1ccccc1)C1CCCCC1 | -98*
SMILES | aSyn 5UTR act
COc1ccc(Nc2oc(-c3ccc(OC)cc3)nc2C#N)cc1 | -132*
COc1ccccc1C(=O)Nc1ccc2c(c1)CN(C(=O)CSC)CC2 | -109*
CS(=O)(=O)N(CC(=O)NCc1ccncc1)c1ccc(Cl)c(Cl)c1 | -89*
CN1CCN(C(=O)c2ccc3c(c2)NC(=O)/C(=C/c2ccccc2)S3)CC1 | -88*
CSc1ccc(CC(=O)N2CCC(n3nccc3NC(=O)C3CC3)CC2)cc1 | -116*
Cc1ccc(C(=O)/C=C/Nc2cccc(O)c2)cc1 | -194*
CCCOC1CCCN(C(=O)c2cc(COc3c(F)cccc3F)on2)C1 (configuration not stated) | -136*
Cc1cc2oc(=O)cc(COC(=O)c3n[nH]c4ccccc34)c2cc1C | -134*
Cc1ccc(CNC(=O)c2ccc(Cn3cc(-c4ccc(C)cc4)nc3-c3ccncc3)cc2)cc1 | -177*
CCCCNC(=O)Cn1nc([N+](=O)[O-])c([N+](=O)[O-])c1C | -138*
